L3MBTL1 inh = blocks human L3MBTL1; AID 485360; Potency, µM (doses to about 57.1 µM), hits mostly inhibitors; 0.66% of 230,000 active; AlphaScreen L3MBTL1–H3K9me1 peptide binding; further: nearly all actives have a fitted effect of over 60% in size
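AlphaScreen assay: L3MBTL1 (50 nM final) was preincubated 30 min at room temperature with biotinylated H3(1-15)K9me1 peptide (75 nM final), then 30 min with library compounds; streptavidin donor and nickel chelate acceptor beads (10 ug/mL final) added, 30 min dark.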
G9a block = G9a (human) methyltransferase inhibition. Q96KQ7. G9a H3K9 monomethylation, AlphaScreen, 2 h. Potency, µM (series often up to 102 µM), hits mostly inhibitors. 8.8% of 350,000 active; further: nearly all actives have a fitted effect of over 75% in size
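Compounds were preincubated with 20 nM G9a for 15 min, after which biotinylated H3K9 peptide (500 nM) and SAM (20 uM) started a 2 h room-temperature reaction. Monomethylated product was quantified by antibody-based AlphaScreen chemiluminescence.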
JMJD2A Tudor inh = blocks the human JMJD2A Tudor domain | AlphaScreen JMJD2A-Tudor / H3K4me3 peptide binding | 4.4% of 390,000 active | Potency, µM (top dose mostly 114 µM), actives largely listed as inhibitors; further: nearly all actives have a fitted effect of over 50% in size
Target sequence (O75164 whole entry, looked up, the tested form may be a part): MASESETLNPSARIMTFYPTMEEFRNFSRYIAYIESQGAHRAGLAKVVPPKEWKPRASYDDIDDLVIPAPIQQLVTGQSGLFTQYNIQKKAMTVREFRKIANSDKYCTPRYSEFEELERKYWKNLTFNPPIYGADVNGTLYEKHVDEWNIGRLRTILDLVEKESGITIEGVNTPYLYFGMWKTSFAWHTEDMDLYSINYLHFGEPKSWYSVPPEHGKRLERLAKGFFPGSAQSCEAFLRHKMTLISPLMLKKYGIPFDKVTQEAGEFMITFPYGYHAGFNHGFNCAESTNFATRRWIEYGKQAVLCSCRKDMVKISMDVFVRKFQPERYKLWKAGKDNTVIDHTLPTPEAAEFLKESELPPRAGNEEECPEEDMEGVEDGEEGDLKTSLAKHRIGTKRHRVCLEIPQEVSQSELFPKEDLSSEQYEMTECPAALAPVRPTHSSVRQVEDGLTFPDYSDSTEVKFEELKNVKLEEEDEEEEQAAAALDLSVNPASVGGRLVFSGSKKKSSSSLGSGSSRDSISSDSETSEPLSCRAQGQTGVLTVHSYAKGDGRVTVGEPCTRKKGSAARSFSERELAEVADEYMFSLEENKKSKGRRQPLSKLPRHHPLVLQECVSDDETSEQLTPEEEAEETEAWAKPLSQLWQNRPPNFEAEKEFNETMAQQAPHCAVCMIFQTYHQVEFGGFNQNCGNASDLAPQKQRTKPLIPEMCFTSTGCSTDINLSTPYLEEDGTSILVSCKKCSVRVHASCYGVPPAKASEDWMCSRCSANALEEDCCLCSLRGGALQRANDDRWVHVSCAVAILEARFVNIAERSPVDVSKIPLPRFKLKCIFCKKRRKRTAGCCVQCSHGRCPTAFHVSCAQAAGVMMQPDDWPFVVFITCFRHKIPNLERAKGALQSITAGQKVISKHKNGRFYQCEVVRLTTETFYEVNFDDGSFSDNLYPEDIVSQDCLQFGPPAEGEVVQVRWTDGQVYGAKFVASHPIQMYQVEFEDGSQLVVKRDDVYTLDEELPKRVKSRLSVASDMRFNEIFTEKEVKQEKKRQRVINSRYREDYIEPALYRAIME
HP1b chromo inh = inhibitors of HP1-beta chromodomain binding to methylated histone tails. AlphaScreen HP1-beta / biotin-H3K9me3 peptide binding. Potency, µM (series often up to 114 µM), most hits filed as inhibitors. AID 540317. P83916. 0.56% of 390,000 active; further: nearly all actives have a fitted effect of over 70% in size
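AlphaScreen: HP1-beta (50 nM) preformed 30 min with biotin-H3(1-18)K9me3 peptide (50 nM) in PBS pH 7.4, 0.01% Tween-20. Compound added for 30 min at RT, then streptavidin donor/nickel chelate acceptor beads (10 ug/mL) for 30 min.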
BAZ2B block = BAZ2B (human) inhibition; Potency, µM (highest dose often 114 µM), actives largely listed as inhibitors; AlphaScreen BAZ2B-H3K14Ac peptide displacement; Q9UIF8; 4.4% of 360,000 active; AID 504333; further: nearly all actives have a fitted effect of over 60% in size
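BAZ2B 50 nM plus b-H3(5-23)K14Ac 50 nM, PBS pH 7.4/0.01% Tween-20, 30 min RT; compound added (max 110 uM), 30 min RT; streptavidin donor/Ni-chelate acceptor beads 10 ug/mL final, 20 min dark; AlphaScreen read.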
Sfp PPTase inh = Sfp phosphopantetheinyl transferase inhibition; 3.5% of 310,000 active; Potency, µM, usual class: inhibitors; AID 1490; Biochemical Sfp PPTase activity, qHTS; Q9F4F7;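 further: the enzyme is Sfp with the accession as filed and its product quenches rhodamine fluorescence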
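Compounds were incubated with enzyme (final 15 nM) for 15 min at room temperature before substrate addition started the reaction. Fluorescence at 525 nm excitation, 598 nm emission was recorded immediately and after 30 minutes.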
Large screens that a line does not name were inactive. Sampled rows, rich in hits. Any-hit rate of the full collection: about 12%. The call rests on the fitted dose curve; in most records, active means well fitted curve in the direction sought with a large enough effect; inconclusive means small, poorly fitted or top-dose-only effect, or another doubt; inactive means no such curve, though single readings can be large; an effect the other way counts as inactive or inconclusive.

COc1ccccc1CNC(=O)c1cc2ccc3ccc(C)[nH]c3c2n1	none (no result: L3MBTL1 inh, Sfp PPTase inh)
COc1ccc(Cl)cc1NC(=O)CN1C(=O)CSc2ccc(S(=O)(=O)N3CCCC3)cc21	none (no result: L3MBTL1 inh, Sfp PPTase inh)
N#Cc1cccc(-c2ccc3ncnc(NC4CCNCC4)c3c2)c1	none (no result: L3MBTL1 inh, JMJD2A Tudor inh, HP1b chromo inh, BAZ2B block)
COc1cccc(CN(C)CC(=O)Nc2cc(S(=O)(=O)N3CCCC3)ccc2Cl)c1OC	none (no result: Sfp PPTase inh)
COC(=O)c1ccc(NC(=O)CSc2nc(=O)[nH]c3c2CCCC3)cc1	none (no result: L3MBTL1 inh, Sfp PPTase inh)
COc1cccc(OCC(O)CN2CCN(c3ccccn3)CC2)c1 (stereo not drawn)	G9a block 44.7µM
CCOC(=O)c1cnn2c(N)c(C#N)cnc12	G9a block 44.7µM, JMJD2A Tudor inh inconclusive, BAZ2B block inconclusive
CCc1nn(CC(=O)NC(C)CC)c(=O)c2cc3occc3n12 (stereo not drawn)	none (no result: L3MBTL1 inh, Sfp PPTase inh)
O=C(Cn1ncc2c3ccccc3n(Cc3ccccc3F)c2c1=O)N1CCCCCC1	none (no result: L3MBTL1 inh, Sfp PPTase inh)
O=C(COC(=O)c1cc(S(=O)(=O)N2CCOCC2)c(Cl)cc1Cl)NC1CC1	G9a block 0.631µM (no result: Sfp PPTase inh)
CCN(CC)S(=O)(=O)c1ccc(N2CCCC2)c(NS(=O)(=O)c2ccc([N+](=O)[O-])cc2)c1	G9a block 10µM
Cc1ccc(C(C)C)cc1OCC(=O)NNC(=O)Nc1ccccc1	G9a block 79µM (no result: L3MBTL1 inh)
Cc1ccc(-c2ccc(CCC(=O)O)n2NC(=O)c2cccs2)cc1	L3MBTL1 inh 40µM, G9a block inconclusive, BAZ2B block 11µM
CN1CCN(c2ncnc3ccc(-c4cccc(C#N)c4)cc23)CC1	none (no result: L3MBTL1 inh, JMJD2A Tudor inh, HP1b chromo inh, BAZ2B block)
CC1=C/C(=C/N(C)C)C(=O)O1	L3MBTL1 inh inconclusive, G9a block inconclusive
Cc1nn(-c2nc(-c3ccc(F)cc3)cc(C(F)(F)F)n2)c(C)c1Cl	none (no result: L3MBTL1 inh, Sfp PPTase inh)
Cc1ccc(CSc2nnc(-c3ccncc3)n2N)cc1	Sfp PPTase inh inconclusive
OCCNc1nc(Nc2ccccc2)nc2ccccc12	G9a block inconclusive
O=C(Nc1ccccc1)C1=C(c2ccccc2)S(=O)(=O)CCS1(=O)=O	G9a block 28.2µM, Sfp PPTase inh 12.6µM
CC(=O)c1cccc(NC(=O)Nc2cc3sccc3n2C)c1	G9a block inconclusive, BAZ2B block inconclusive, Sfp PPTase inh 40µM (no result: JMJD2A Tudor inh, HP1b chromo inh)
O=C(C#Cc1ccccc1)c1ccco1	G9a block 39.8µM, Sfp PPTase inh inconclusive (no result: L3MBTL1 inh)
Cc1ccc2nc3ccc(N4CCCCCCC4)nn3c(=O)c2c1	none
Cn1c(SCC(=O)c2ccccc2F)nnc1C1CC1	G9a block inconclusive, BAZ2B block inconclusive, Sfp PPTase inh 50.1µM
COc1ccc(NC(=O)c2csnn2)cc1Cl	G9a block inconclusive (no result: L3MBTL1 inh, Sfp PPTase inh)
CSc1cc2c(s1)c1cnn(Cc3ccccc3F)c(=O)c1n2C	none (no result: L3MBTL1 inh, G9a block, HP1b chromo inh, BAZ2B block, Sfp PPTase inh)
Cc1nc(N2CCCC2)ncc1C(=O)N1CCN(c2ccccc2F)CC1	none (no result: L3MBTL1 inh, Sfp PPTase inh)
C=CCn1c(SCc2nc3sc(C(=O)O)c(C)c3c(=O)[nH]2)nnc1-c1ccc(C(C)(C)C)cc1	L3MBTL1 inh inconclusive, G9a block 14µM, JMJD2A Tudor inh 28µM, BAZ2B block 50µM, Sfp PPTase inh 28µM
CSc1ncccc1C(=O)NNc1cc(Cl)ccc1Cl	G9a block 45µM (no result: L3MBTL1 inh)
CS(=O)(=O)Nc1cccc(-c2ccc3ncnc(Nc4ccc(F)cc4)c3c2)c1	none (no result: L3MBTL1 inh, G9a block, JMJD2A Tudor inh, HP1b chromo inh, BAZ2B block)
Cc1cccc(OCc2nc(CC(=O)Nc3ccc(C)c(C)c3)cs2)c1	none (no result: L3MBTL1 inh, Sfp PPTase inh)
CC(=O)Nc1ccc(NC(=O)CSC2=NS(=O)(=O)c3cc(Cl)ccc3N2)cc1	G9a block 10µM (no result: Sfp PPTase inh)

Screens deposited in PubChem by National Center for Advancing Translational Sciences (NCATS).
